Experimental data taken from ChEMBL document CHEMBL3988442, “University of Dundee, Small-Polar-MMV Screening Library” (2021).

Columns and labels:
[1] = target: T1, Aspartate--tRNA(Asp/Asn) ligase (Mycobacterium tuberculosis (strain ATCC 25618 / H37Rv)) (UniProt P9WFW3); assay: Assay for Asp RNA synthetase-1 from Mycobacterium tuberculosis; type: functional; set-up: scale not given: direction of the effect not stated beside the values; conditions: 30 µM; also: in the data most compounds retested in dose-response had high values
T1 sequence (whole entry): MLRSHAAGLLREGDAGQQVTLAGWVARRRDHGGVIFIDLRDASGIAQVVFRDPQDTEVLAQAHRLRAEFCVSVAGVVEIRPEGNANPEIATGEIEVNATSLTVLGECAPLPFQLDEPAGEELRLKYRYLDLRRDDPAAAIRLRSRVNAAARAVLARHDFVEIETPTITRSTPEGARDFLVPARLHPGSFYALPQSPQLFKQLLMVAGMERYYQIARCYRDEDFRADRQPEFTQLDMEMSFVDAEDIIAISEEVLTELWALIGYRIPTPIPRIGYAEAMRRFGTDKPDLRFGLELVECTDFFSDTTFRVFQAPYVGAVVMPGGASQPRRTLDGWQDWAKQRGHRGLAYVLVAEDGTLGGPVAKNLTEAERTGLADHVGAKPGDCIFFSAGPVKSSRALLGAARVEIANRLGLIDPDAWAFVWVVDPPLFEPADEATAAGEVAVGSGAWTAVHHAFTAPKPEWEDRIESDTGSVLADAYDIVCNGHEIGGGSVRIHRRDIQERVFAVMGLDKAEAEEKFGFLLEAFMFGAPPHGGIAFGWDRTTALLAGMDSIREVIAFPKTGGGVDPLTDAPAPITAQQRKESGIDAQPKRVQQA

[2] = target: Shiga toxin 2 (Escherichia coli O157:H7) (UniProt P09385+P09386); assay: E. coli 0.157:H7 Shiga Toxin SOP - stx2 screening assay; type: functional; set-up: scale not given: direction of the effect not stated beside the values; conditions: 30 µM

SMILES: Cc1ccc(S(=O)(=O)N2CCOc3ccccc32)cc1C(=O)O
- Percent Effect [1]: -1.83%
- Percent Effect [2]: -32.8%

SMILES: O=C1CCc2cc(-c3csc(CCN4CCCC4=O)n3)ccc2N1
- Percent Effect [1]: -0.577%
- Percent Effect [2]: -10.4%

SMILES: Cc1n[nH]c(C)c1C1COCCN1C(=O)c1cc(Cl)c[nH]1 (centres undefined)
- Percent Effect [1]: 2.63%
- Percent Effect [2]: -24.9%

SMILES: COc1cccc(CNC(CN2CCN(C)CC2)c2ccccc2)c1 (centres undefined)
- Percent Effect [1]: 3.94%
- Percent Effect [2]: -26%

SMILES: O=C(CN1CCCC1Cn1cncn1)NCCOc1cccc(F)c1 (centres undefined)
- Percent Effect [1]: -0.983%
- Percent Effect [2]: 18.7%

SMILES: Cc1cnn(CCNCc2nc(COc3ccc(F)cc3)no2)c1
- Percent Effect [1]: -1.72%
- Percent Effect [2]: 16.3%

SMILES: COc1ccnc(N2CCN(C(=O)Cc3ccc(C#N)cc3)CC2)n1
- Percent Effect [1]: 4.99%
- Percent Effect [2]: 8.53%

SMILES: O=c1c2ccccc2nc2n1C(CSc1ccc(Cl)cc1Cl)CN2 (centres undefined)
- Percent Effect [1]: 4.53%
- Percent Effect [2]: 9.69%

SMILES: Cc1ccc(CC(=O)NC(C)C(=O)N2CCS(=O)(=O)CC2)cc1 (centres undefined)
- Percent Effect [1]: 0.123%
- Percent Effect [2]: 1.85%

SMILES: COCC(=O)N(C)Cc1cccc(Cl)c1
- Percent Effect [1]: -0.779%
- Percent Effect [2]: -8.03%

SMILES: N#Cc1ccc(OC2CCN(C(=O)c3ccc4c(c3)OCO4)CC2)nc1
- Percent Effect [1]: -8.83%
- Percent Effect [2]: -32.6%

SMILES: O=C(NCCc1ccsc1)Nc1cccnc1N1CCCC1
- Percent Effect [1]: 1.77%
- Percent Effect [2]: -4.75%

SMILES: CC1CN(C(=O)CN(Cc2ccco2)C2CC2)CCO1 (centres undefined)
- Percent Effect [1]: 3.17%
- Percent Effect [2]: 18.9%

SMILES: Cc1noc([C@H]2C[C@@H]3CCN(CC4CC4)C[C@H]3O2)n1
- Percent Effect [1]: 6.95%
- Percent Effect [2]: -8.04%

SMILES: CCOCC(O)CN1CCN(C(=O)c2cnc3n[nH]c(C)c3c2)CC1 (centres undefined)
- Percent Effect [1]: 1.04%
- Percent Effect [2]: 30.1%

SMILES: CC(C)NC(=O)N1CCN(C(=O)N(C)C)CC2(CC(=O)N(C)C2)C1 (centres undefined)
- Percent Effect [1]: -7.76%
- Percent Effect [2]: -39.2%

SMILES: Cc1ccc(C)c(NC(=O)Nc2c[nH]c(=O)[nH]c2=O)c1
- Percent Effect [1]: -1.44%
- Percent Effect [2]: 2.86%
